According to article PMC7862700, “An all-to-all approach to the identification of sequence-specific readers for epigenetic DNA modifications on cytosine”:

How the values were obtained:
Assay in all cases: DAPPL (digital affinity profiling via proximity ligation, sequencing); 10 mM Tris-HCl pH 7.5, 50 mM NaCl, 1 mM DTT, 4% glycerol, room temperature, 30 min; GST-TFs on glutathione beads, 16-mer random dsDNA library, 0.1% formaldehyde crosslink after washing; high values mean tight binding
Conditions in all cases: protein: recombinant; tags: N-terminal GST; dsDNA, one strand shown
ERF = molecular target: T1, ERF (Homo sapiens, UniProt P50548 1-548)
T1 sequence: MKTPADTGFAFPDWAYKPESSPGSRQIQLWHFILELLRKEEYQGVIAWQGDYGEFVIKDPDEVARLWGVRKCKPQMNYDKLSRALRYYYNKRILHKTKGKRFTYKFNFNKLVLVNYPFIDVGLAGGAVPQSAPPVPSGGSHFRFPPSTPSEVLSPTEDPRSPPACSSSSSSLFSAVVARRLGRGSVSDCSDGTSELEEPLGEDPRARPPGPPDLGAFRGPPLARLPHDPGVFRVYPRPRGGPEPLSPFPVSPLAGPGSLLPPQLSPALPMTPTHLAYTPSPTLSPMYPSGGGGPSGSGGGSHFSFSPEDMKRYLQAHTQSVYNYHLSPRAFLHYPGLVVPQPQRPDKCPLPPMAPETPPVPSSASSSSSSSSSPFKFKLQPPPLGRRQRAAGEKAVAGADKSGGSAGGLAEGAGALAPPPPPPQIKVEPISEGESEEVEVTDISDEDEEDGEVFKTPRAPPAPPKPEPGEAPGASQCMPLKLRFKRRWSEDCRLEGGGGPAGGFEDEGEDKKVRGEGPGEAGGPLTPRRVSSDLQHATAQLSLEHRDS
Summary of the method: (§1)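 GST fusions of human transcription factors were expressed in yeast and captured with glutathione beads. Once given DNA barcodes and pooled alongside a tag-only sample, they were incubated for 30 min at room temperature with 200 nmole of a random double-stranded 16-mer DNA library in Tris/NaCl/DTT/glycerol buffer, then washed, crosslinked (0.1% formaldehyde), proximity-ligated, PCR-amplified and sequenced on an Illumina NextSeq500. The binding signal of each hexamer is its read frequency for a factor divided by its frequency for the tag-only sample.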

ETV3L = molecular target: T2, ETV3L (Homo sapiens, UniProt Q6ZN32 1-361)
T2 sequence: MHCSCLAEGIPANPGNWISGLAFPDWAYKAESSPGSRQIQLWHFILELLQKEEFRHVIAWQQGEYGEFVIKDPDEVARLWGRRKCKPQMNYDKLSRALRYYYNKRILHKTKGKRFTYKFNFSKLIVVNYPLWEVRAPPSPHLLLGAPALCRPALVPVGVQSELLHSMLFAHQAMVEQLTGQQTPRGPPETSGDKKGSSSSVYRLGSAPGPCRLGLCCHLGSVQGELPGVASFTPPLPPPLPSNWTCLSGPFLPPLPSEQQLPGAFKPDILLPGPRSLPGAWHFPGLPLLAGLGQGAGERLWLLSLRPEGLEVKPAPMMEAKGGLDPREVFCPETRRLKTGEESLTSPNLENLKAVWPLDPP
Summary of the method: as §1

ETS2 = molecular target: T3, ETS2 (Homo sapiens, UniProt P15036 1-469)
T3 sequence: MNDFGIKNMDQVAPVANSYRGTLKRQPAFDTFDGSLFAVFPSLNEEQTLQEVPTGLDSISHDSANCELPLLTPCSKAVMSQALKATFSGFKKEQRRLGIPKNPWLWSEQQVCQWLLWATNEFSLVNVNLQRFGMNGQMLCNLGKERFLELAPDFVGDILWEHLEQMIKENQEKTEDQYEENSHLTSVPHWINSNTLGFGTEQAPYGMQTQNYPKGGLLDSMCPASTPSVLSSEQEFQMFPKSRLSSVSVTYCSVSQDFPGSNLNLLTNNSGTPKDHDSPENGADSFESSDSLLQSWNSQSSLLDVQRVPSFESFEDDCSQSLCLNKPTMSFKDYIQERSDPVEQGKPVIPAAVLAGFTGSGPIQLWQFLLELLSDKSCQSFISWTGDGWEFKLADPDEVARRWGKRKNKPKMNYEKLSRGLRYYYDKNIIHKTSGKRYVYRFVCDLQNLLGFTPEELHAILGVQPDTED
Summary of the method: as §1

SPDEF = molecular target: T4, SPDEF (Homo sapiens, UniProt O95238 1-335)
T4 sequence: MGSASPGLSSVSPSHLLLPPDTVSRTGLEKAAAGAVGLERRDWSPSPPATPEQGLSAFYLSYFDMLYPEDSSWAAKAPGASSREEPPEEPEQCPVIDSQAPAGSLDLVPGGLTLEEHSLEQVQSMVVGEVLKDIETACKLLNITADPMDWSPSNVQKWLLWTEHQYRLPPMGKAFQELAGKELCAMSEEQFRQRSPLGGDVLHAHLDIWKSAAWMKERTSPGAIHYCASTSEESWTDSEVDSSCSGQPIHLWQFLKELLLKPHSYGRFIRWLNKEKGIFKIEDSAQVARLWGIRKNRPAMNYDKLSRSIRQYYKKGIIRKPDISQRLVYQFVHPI
Summary of the method: as §1

ETV7 = molecular target: T5, ETV7 (Homo sapiens, UniProt Q9Y603 1-341)
T5 sequence: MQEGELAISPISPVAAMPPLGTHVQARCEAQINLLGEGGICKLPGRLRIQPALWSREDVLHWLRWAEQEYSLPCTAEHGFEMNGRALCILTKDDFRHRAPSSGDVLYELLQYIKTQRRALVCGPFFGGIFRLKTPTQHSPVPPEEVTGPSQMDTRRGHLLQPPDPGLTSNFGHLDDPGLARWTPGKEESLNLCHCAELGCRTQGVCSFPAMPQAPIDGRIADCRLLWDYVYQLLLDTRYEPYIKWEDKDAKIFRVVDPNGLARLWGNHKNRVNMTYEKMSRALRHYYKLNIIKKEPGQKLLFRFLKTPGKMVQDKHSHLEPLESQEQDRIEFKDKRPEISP
Summary of the method: as §1

ELF5 = molecular target: T6, ELF5 (Homo sapiens, UniProt Q9UKW6-2 1-255)
T6 sequence: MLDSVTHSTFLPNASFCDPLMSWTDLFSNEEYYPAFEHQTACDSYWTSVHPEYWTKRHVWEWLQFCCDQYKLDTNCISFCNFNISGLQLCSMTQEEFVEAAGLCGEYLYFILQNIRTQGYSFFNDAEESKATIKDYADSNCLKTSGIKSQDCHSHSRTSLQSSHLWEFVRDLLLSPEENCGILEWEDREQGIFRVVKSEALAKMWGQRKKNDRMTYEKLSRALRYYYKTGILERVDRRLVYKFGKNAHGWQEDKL
Summary of the method: as §1

ETV6 = ETV6 (Homo sapiens, UniProt P41212 1-452)
Summary of the method: as §1

ETV3 = molecular target: T7, ETV3 (Homo sapiens, UniProt P41162-2 1-143)
T7 sequence: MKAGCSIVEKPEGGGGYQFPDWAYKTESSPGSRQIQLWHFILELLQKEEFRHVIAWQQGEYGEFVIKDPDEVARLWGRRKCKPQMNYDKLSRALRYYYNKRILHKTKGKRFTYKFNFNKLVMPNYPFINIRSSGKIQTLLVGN
Summary of the method: as §1

ETV6, sequence (P41212 whole entry): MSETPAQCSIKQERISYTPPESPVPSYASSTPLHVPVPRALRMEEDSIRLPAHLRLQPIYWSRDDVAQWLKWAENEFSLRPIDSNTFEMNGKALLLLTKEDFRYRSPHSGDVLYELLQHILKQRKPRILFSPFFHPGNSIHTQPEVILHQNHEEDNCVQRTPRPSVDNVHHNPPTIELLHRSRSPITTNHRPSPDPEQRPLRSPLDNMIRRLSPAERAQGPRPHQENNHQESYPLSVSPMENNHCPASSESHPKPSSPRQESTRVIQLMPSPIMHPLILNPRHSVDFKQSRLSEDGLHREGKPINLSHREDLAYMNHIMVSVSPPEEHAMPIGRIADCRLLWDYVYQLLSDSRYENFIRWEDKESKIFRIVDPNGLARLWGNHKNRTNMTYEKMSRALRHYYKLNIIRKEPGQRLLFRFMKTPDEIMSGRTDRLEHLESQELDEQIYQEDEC

| Sequence | binding signal (ERF) | binding signal (ETV3L) | binding signal (ETS2) | binding signal (SPDEF) | binding signal (ETV7) | binding signal (ELF5) | binding signal (ETV6) | binding signal (ETV3) |
| --- | --- | --- | --- | --- | --- | --- | --- | --- |
| TGTGTT | 1.08 fold enrichment (6-mer frequency, TF over GST control) | 1.15 fold enrichment (6-mer frequency, TF over GST control) | 1.06 fold enrichment (6-mer frequency, TF over GST control) | 1.21 fold enrichment (6-mer frequency, TF over GST control) | 1.19 fold enrichment (6-mer frequency, TF over GST control) | 1.11 fold enrichment (6-mer frequency, TF over GST control) | 1.08 fold enrichment (6-mer frequency, TF over GST control) | – |
| GTCCAT | 1.08 fold enrichment (6-mer frequency, TF over GST control) | 1.24 fold enrichment (6-mer frequency, TF over GST control) | 1.04 fold enrichment (6-mer frequency, TF over GST control) | 1.02 fold enrichment (6-mer frequency, TF over GST control) | 1.14 fold enrichment (6-mer frequency, TF over GST control) | 1.07 fold enrichment (6-mer frequency, TF over GST control) | 1.07 fold enrichment (6-mer frequency, TF over GST control) | 1.11 fold enrichment (6-mer frequency, TF over GST control) |
| CGTCTC | 1.49 fold enrichment (6-mer frequency, TF over GST control) | 1.71 fold enrichment (6-mer frequency, TF over GST control) | 1.58 fold enrichment (6-mer frequency, TF over GST control) | 1.35 fold enrichment (6-mer frequency, TF over GST control) | 1.44 fold enrichment (6-mer frequency, TF over GST control) | 1.38 fold enrichment (6-mer frequency, TF over GST control) | 1.46 fold enrichment (6-mer frequency, TF over GST control) | 1.48 fold enrichment (6-mer frequency, TF over GST control) |
| TTATAG | 1.24 fold enrichment (6-mer frequency, TF over GST control) | 1.28 fold enrichment (6-mer frequency, TF over GST control) | 1.33 fold enrichment (6-mer frequency, TF over GST control) | 1.19 fold enrichment (6-mer frequency, TF over GST control) | 1.24 fold enrichment (6-mer frequency, TF over GST control) | 1.15 fold enrichment (6-mer frequency, TF over GST control) | 1.16 fold enrichment (6-mer frequency, TF over GST control) | – |
| CGAATT | 1.28 fold enrichment (6-mer frequency, TF over GST control) | 1.28 fold enrichment (6-mer frequency, TF over GST control) | 1.14 fold enrichment (6-mer frequency, TF over GST control) | 1.28 fold enrichment (6-mer frequency, TF over GST control) | 1.31 fold enrichment (6-mer frequency, TF over GST control) | 1.17 fold enrichment (6-mer frequency, TF over GST control) | 1.08 fold enrichment (6-mer frequency, TF over GST control) | 1.22 fold enrichment (6-mer frequency, TF over GST control) |
| CAAGAA | 1.12 fold enrichment (6-mer frequency, TF over GST control) | 1.09 fold enrichment (6-mer frequency, TF over GST control) | 1.07 fold enrichment (6-mer frequency, TF over GST control) | 1.06 fold enrichment (6-mer frequency, TF over GST control) | 1.14 fold enrichment (6-mer frequency, TF over GST control) | 1.08 fold enrichment (6-mer frequency, TF over GST control) | 1.04 fold enrichment (6-mer frequency, TF over GST control) | – |
| ACACGA | 1.15 fold enrichment (6-mer frequency, TF over GST control) | 1.04 fold enrichment (6-mer frequency, TF over GST control) | 1.08 fold enrichment (6-mer frequency, TF over GST control) | 1.03 fold enrichment (6-mer frequency, TF over GST control) | 1.11 fold enrichment (6-mer frequency, TF over GST control) | 1.03 fold enrichment (6-mer frequency, TF over GST control) | 1.06 fold enrichment (6-mer frequency, TF over GST control) | – |
| TGATTT | 1.17 fold enrichment (6-mer frequency, TF over GST control) | 1.29 fold enrichment (6-mer frequency, TF over GST control) | 1.28 fold enrichment (6-mer frequency, TF over GST control) | 1.21 fold enrichment (6-mer frequency, TF over GST control) | 1.24 fold enrichment (6-mer frequency, TF over GST control) | 1.23 fold enrichment (6-mer frequency, TF over GST control) | 1.23 fold enrichment (6-mer frequency, TF over GST control) | 1.24 fold enrichment (6-mer frequency, TF over GST control) |
| TTCAGT | 1.09 fold enrichment (6-mer frequency, TF over GST control) | 1.13 fold enrichment (6-mer frequency, TF over GST control) | 1 fold enrichment (6-mer frequency, TF over GST control) | 1.07 fold enrichment (6-mer frequency, TF over GST control) | 1.04 fold enrichment (6-mer frequency, TF over GST control) | 1.05 fold enrichment (6-mer frequency, TF over GST control) | 1.06 fold enrichment (6-mer frequency, TF over GST control) | – |
| CCCTGT | 1.19 fold enrichment (6-mer frequency, TF over GST control) | 1.06 fold enrichment (6-mer frequency, TF over GST control) | 1.06 fold enrichment (6-mer frequency, TF over GST control) | 1.02 fold enrichment (6-mer frequency, TF over GST control) | 1.03 fold enrichment (6-mer frequency, TF over GST control) | 1.08 fold enrichment (6-mer frequency, TF over GST control) | 1.06 fold enrichment (6-mer frequency, TF over GST control) | – |
| TTGCTG | 1.28 fold enrichment (6-mer frequency, TF over GST control) | 1.26 fold enrichment (6-mer frequency, TF over GST control) | 1.21 fold enrichment (6-mer frequency, TF over GST control) | 1.18 fold enrichment (6-mer frequency, TF over GST control) | 1.37 fold enrichment (6-mer frequency, TF over GST control) | 1.14 fold enrichment (6-mer frequency, TF over GST control) | 1.13 fold enrichment (6-mer frequency, TF over GST control) | 1.23 fold enrichment (6-mer frequency, TF over GST control) |
| TACATT | 1.34 fold enrichment (6-mer frequency, TF over GST control) | 1.18 fold enrichment (6-mer frequency, TF over GST control) | 1.19 fold enrichment (6-mer frequency, TF over GST control) | 1.18 fold enrichment (6-mer frequency, TF over GST control) | 1.25 fold enrichment (6-mer frequency, TF over GST control) | 1.22 fold enrichment (6-mer frequency, TF over GST control) | 1.29 fold enrichment (6-mer frequency, TF over GST control) | 1.2 fold enrichment (6-mer frequency, TF over GST control) |
| TGCGTA | 1.15 fold enrichment (6-mer frequency, TF over GST control) | 1.17 fold enrichment (6-mer frequency, TF over GST control) | 1.19 fold enrichment (6-mer frequency, TF over GST control) | 1.12 fold enrichment (6-mer frequency, TF over GST control) | 1.01 fold enrichment (6-mer frequency, TF over GST control) | 1.1 fold enrichment (6-mer frequency, TF over GST control) | 1.11 fold enrichment (6-mer frequency, TF over GST control) | – |
| TGCCCC | 1.15 fold enrichment (6-mer frequency, TF over GST control) | 1.28 fold enrichment (6-mer frequency, TF over GST control) | 1.12 fold enrichment (6-mer frequency, TF over GST control) | 1.21 fold enrichment (6-mer frequency, TF over GST control) | 1.18 fold enrichment (6-mer frequency, TF over GST control) | 1.18 fold enrichment (6-mer frequency, TF over GST control) | 1.24 fold enrichment (6-mer frequency, TF over GST control) | 1.3 fold enrichment (6-mer frequency, TF over GST control) |
| ATATTG | 1.31 fold enrichment (6-mer frequency, TF over GST control) | 1.41 fold enrichment (6-mer frequency, TF over GST control) | 1.36 fold enrichment (6-mer frequency, TF over GST control) | 1.43 fold enrichment (6-mer frequency, TF over GST control) | 1.33 fold enrichment (6-mer frequency, TF over GST control) | 1.34 fold enrichment (6-mer frequency, TF over GST control) | 1.42 fold enrichment (6-mer frequency, TF over GST control) | 1.35 fold enrichment (6-mer frequency, TF over GST control) |
